Data: PubChem BioAssay

experiment: IRF3 reporter activation in THP-1 macrophages, cell-based, PMA-stimulated THP-1, luminescence (AID 1053176); conditions: PMA-differentiated THP-1, IRF3 reporter luminescence; stronger effect = higher value; call rule not given here

Fraction signal, inactive:
COc1ccc(Nc2ncc(-c3ccccc3)o2)cc1OC -0.0085, Fc1ccc(-c2nc3n(c2-c2ccncc2)CCS3)cc1 -0.0105, CCn1c(-c2nonc2N)nc2cnc(Oc3cccc(NC(=O)c4ccc(OCCN5CCOCC5)cc4)c3)cc21 0.007, Cc1ccc(O)cc1Nc1ccnc2ccc(S(C)(=O)=O)cc12 -0.007, CN(C)c1cc2c(Nc3ccc4c(cnn4Cc4ccccc4)c3)ncnc2cn1 -0.004, Cc1ccc2c(-c3ccnc(Nc4ccc5c(c4)OCCO5)n3)c(-c3ccc(C(F)(F)F)cc3)nn2n1 0.002, Cc1ccc(NC(=O)c2ccoc2)cc1-c1ccc(C(=O)NCC2CC2)cc1 -0.016, O=C(Nc1n[nH]c2cc(-c3cc(F)ccc3F)ccc12)C1CC1 -0.0055, NC(=O)c1ccc(-c2nc(-c3ccc4c(c3)OCO4)c(-c3ccccn3)[nH]2)cc1 -0.007, CN(C)c1cc2c(Nc3ccc4nc(Cc5ccccc5)[nH]c4c3)ncnc2cn1 -0.006, Cc1ccc(C(=O)NC2CCC2)cc1-c1ccc(C(=O)NCC2CC2)cc1 -0.002, CCNC(=O)O[C@H]1CN[C@H](C#Cc2cc3ncnc(Nc4ccc(OCc5cccc(F)c5)c(Cl)c4)c3s2)C1 -0.003, Cn1cc(C2=C(c3cn(CCCN)c4ccccc34)C(=O)NC2=O)c2ccccc21 -0.0135, COc1cc2ncn(-c3cc(O[C@H](C)c4ccccc4Cl)c(C(N)=O)s3)c2cc1OC -0.004
